Results filed as inconclusive are left out. A call without a number means that no potency is given here. A number with no mark means an inactive call. Calls of active or inactive are those of the source. Calls come from the whole dose curve; as a rule, active = well fitted cell-killing curve with a large enough effect in the repeat runs; inconclusive = weak or mixed curves, or effect the other way; inactive = flat fitted curve, though single readings scatter.

A short description of this assay: qHTS RealTime-Glo MT Cell Viability Assay in HepG2 cells - 0 hour (AID 1224889). Note: nearly all actives have a fitted effect of over 50% in size. The following applies: RealTime-Glo luminescence; series mostly up to 76.8 µM. The source says:
U.S. Tox21 Program National Center for Advancing Translational Sciences [NCATS] NIH Chemical Genomics Center [NCGC] U.S. Environmental Protection Agency [EPA] National Institutes of Environmental Health Sciences [NIEHS] National Toxicology Program [NTP] U.S. Food and Drug Administration [FDA] Tox21 Assay Overview: Measure of cell viability is critical in the cell-base assay. Analysis of cell viability is necessary for the characterization of cell responses to cytotoxic drugs and environmental stress. A RealTime-Glo MT Cell Viability Assay to monitor cell viability in real time of continues cell culture during 40 hours of compound treatment was used to screen Tox21 10K library compounds in HepG2 cells. The RealTime-Glo MT Cell Viability Assay is a nonlytic, homogeneous, bioluminescent method to measure cell viability in real time using a simple, plate-based method. The assay involves adding NanoLuc luciferase and a cell-permeant prosubstrate to cells in culture. Viable cells reduce the proprietary prosubstrate to generate a substrate for NanoLuc luciferase. This substrate diffuses from cells into the surrounding culture medium, where it is rapidly used by the NanoLuc Enzyme to produce a luminescent signal. The signal correlates with the number of viable cells, making the assay well suited for cytotoxicity studies.
Tox21 Assay Protocol Summary: The mixture of HepG2 cell suspension and reagents were dispensed at 600cells/6 ul/well in 1536-well tissue culture treated black solid bottom plates using a Multidrop dispenser. After the assay plates were incubated at a 37 C/5% CO2 incubator for 5 hours, 23 nL of compounds dissolved in DMSO, positive and negative controls was transferred to the assay plate by a pintool work station. The plates were incubated at 37 C for 40 hours. The luminescence intensity were measured at 0h, 8h, 16h, 24h, 32h and 40h time points using ViewLux plate reader during compound treatment.
`CCC(C)(NC(=O)c1cc(Cl)c(C)c(Cl)c1)C(=O)CCl` (stereo not given): the Potency entry was “inactive”.
Same read-out and setting: the value for `c1cc2ccc3cccc4ccc(c1)c2c34` was “inactive”.
As to `N#Cc1cc(I)c(O)c(I)c1`, the Potency entry was “inactive”.
The same measure, in the same setting: the value for `Cc1ccc(N)cc1C` was “inactive”; that for `BrCCCCBr` was “inactive”.
On the same count and under the same terms, in the case of `CCCC(Cn1cncn1)c1ccc(Cl)cc1Cl` (stereo not given) it was “inactive”; in that of `O=C(CBr)Nc1ccc(Cl)cc1C(=O)c1ccccc1F`, “inactive”; in that of `CCCCCCC#N`, “inactive”.
Turning to `N#C/C(N)=C(/N)C#N`, the Potency entry was “inactive”.
In the case of `C=CC(=O)OC`, the Potency result is “inactive”.
On the same count and under the same terms, in the case of `CCCCNP(N)(N)=S` it was “inactive”; in that of `O=C(C(Cl)(Cl)Cl)C(Cl)(Cl)Cl`, “inactive”.
For `O=[N+]([O-])c1ccccc1CCl`, the Potency entry is “inactive”.
Same read-out and setting: in the case of `C=CCN1CC[C@]23c4c5ccc(O)c4O[C@H]2C(=O)CC[C@@]3(O)[C@H]1C5` it was “inactive”.
The same measure, in the same setting: the value for `C=CCC1([C@H](C)CCC)C(=O)NC(=O)NC1=O` was “inactive”; that for `Cl/C=C\C[N+]12CN3CN(CN(C3)C1)C2` was “inactive”; that for `COc1cc(Cl)c(OC)cc1Cl` was “inactive”.
Consider `NCCCNCCCN`, for which the Potency result was “inactive”.
Regarding `CO[C@@H]1[C@H](OC(=O)NC(=O)CCl)CC[C@]2(CO2)[C@H]1[C@@]1(C)O[C@@H]1CC=C(C)C`, the activity change, negative = cytotoxicity is 0.756% [at 15.8 µM].
For `CCOP(=O)(OCC)O/C(=C/Cl)c1ccc(Cl)cc1Cl`, the Potency entry is “inactive”.
Consider `O=C(O)COc1ccc(Cl)cc1`, for which the Potency result was “inactive”.
Same read-out and setting: the value for `Clc1ccc(C2(Cn3cncn3)CC(Br)CO2)c(Cl)c1` (stereo not given) was “inactive”; that for `O=C(CBr)c1ccccc1` was “inactive”.
Turning to `ClCc1cccc(Cl)c1`, the Potency entry is “inactive”.
Still for that read-out and setting: the value for `CN(N=O)c1ccc([N+](=O)[O-])cc1` was “inactive”; that for `CCOc1ccc(C(C)(C)COCc2cccc(Oc3ccccc3)c2)cc1` was “inactive”.
Same read-out and setting: the value for `CCCCN(N=O)C(=N)N[N+](=O)[O-]` was “inactive”; that for `O=C(O)CC(Cl)C(=O)O` (stereo not given) was “inactive”; that for `COc1ccc(-c2ccccc2)cc1NNC(=O)OC(C)C` was “inactive”.
As to `C=CC(=O)OCC(C)O` (stereo not given), the Potency result was “inactive”.
With `C=CC(=O)NCNC(=O)C=C`, the Potency entry was “inactive”.
Same read-out and setting: in the case of `CC(C)(C)C(O)C(Oc1ccc(Cl)cc1)n1cncn1` (stereo not given) it was “inactive”.
The same measure, in the same setting: the value for `CN1[C@@H]2CC[C@H]1CC(OC(=O)c1cc(Cl)cc(Cl)c1)C2` (stereo not given in full) was “inactive”; that for `COCC(C)N(C(=O)CCl)c1c(C)csc1C` (stereo not given) was “inactive”.
Same read-out and setting: the value for `ClC=C(Cl)Cl` was “inactive”.
As to `CCOC(=O)C(Cl)C(C)=O` (stereo not given), the Potency result was “inactive”.
Still for that read-out and setting: the value for `O=[N+]([O-])C(Br)(CO)CO` was “inactive”; that for `CC(C)=CCOc1c2occc2cc2ccc(=O)oc12` was “inactive”.
For the compound `CCCCOC(=O)c1ccccc1C(=O)OCc1ccccc1`, the Potency entry was “inactive”.
Same read-out and setting: the value for `OCCCBr` was “inactive”.

The values above are taken from PubChem BioAssay (Tox21).
